# ALOX12 inh: ALOX12 (human) lipoxygenase inhibition; purified 12hLO, xylenol orange hydroperoxide absorbance; 580,000 tested, 1.1% active; Potency, µM (titrated, usually from 108 µM), for the others: at the highest dose activity change, negative = inhibition, usual class: inhibitors; AID 1671190; note: % is set by controls: 0 for no effect and ±100 for the full control effect
#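 Purified human 12hLO (150 nM final) in 25 mM Hepes, 0.01% Triton X-100, pH 7.0 was preincubated 15 min at room temperature with compound. Then 40 uM arachidonic acid was added, 30 min. Hydroperoxide was read by Fe-XO absorbance ratio 573/405 nm.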
# G9a block: blocks human histone lysine methyltransferase G9a. Q96KQ7. G9a H3K9 monomethylation, AlphaScreen, 2 h. Potency, µM (series often up to 102 µM), without a hit: at the top dose activity, negative = inhibition, usual class: inhibitors. 350,000 tested, 8.8% active. AID 504332; note: % is set by controls: 0 for no effect and ±100 for the full control effect; nearly all actives have a fitted effect of over 75% in size
# Target sequence (Q96KQ7 913-1193 limits assumed): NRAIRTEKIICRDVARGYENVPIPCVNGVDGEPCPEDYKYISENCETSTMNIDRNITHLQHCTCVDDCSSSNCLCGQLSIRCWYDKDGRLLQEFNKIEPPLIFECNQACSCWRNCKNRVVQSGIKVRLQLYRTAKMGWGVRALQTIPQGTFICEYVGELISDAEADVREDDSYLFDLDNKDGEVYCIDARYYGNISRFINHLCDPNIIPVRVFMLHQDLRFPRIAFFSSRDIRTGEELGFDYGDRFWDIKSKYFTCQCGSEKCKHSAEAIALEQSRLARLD
#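 Signal arises when biotinylated H3K9 peptide, once monomethylated, bridges streptavidin donor and antibody-captured acceptor beads. Enzyme at 20 nM was preincubated 15 min with test compounds; peptide 500 nM and SAM 20 uM then reacted for 2 h.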
# VDR inhibitor: blocks the human vitamin D receptor | Potency, µM, for the others: max response, negative = inhibition, usual class: inhibitors | P11473 | VDR-SRC2-3 peptide fluorescence polarization, 2 h | 400,000 tested, 0.93% active | AID 504847; note: % is set by controls: 0 for no effect and ±100 for the full control effect
#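 Measured by FP: displacement of SRC2-3 coactivator peptide from VDR by library compounds, following a two-hour ambient incubation.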
# Sfp PPTase inh: blocks B. subtilis Sfp PPTase activity; Q9F4F7; Biochemical Sfp PPTase activity, qHTS; Potency, µM, for inactives: largest response in the series, negative = inhibition, usual class: inhibitors; 310,000 tested, 3.5% active;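 note: the enzyme is Sfp with the accession as filed and its product quenches rhodamine fluorescence; 0% = enzyme reaction without inhibitor and -100% = no enzyme wells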
#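 Reaction rates are the 30-min fluorescence difference (ex 525, em 598 nm) in wells containing 15 nM Sfp, 5 uM rhodamine-CoA and 12.5 uM BHQ-2-YbbR at pH 7.6 with 10 mM MgCl2.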
# GRP78 ERSR act: inducers of ER stress response in human glioma cells | 420,000 tested, 0.02% active | AID 602332 | Potency, µM, inactives show top-dose activation, hits mostly activators | U87-MG GRP78 promoter luciferase reporter, 16 h; note: series mostly up to about 76 µM; % of control where 0% means no effect; nearly all actives have a fitted effect of over 35% in size
#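 Stably transfected U87-MG glioma cells carrying a GRP78-based luciferase sensor; 16 h compound incubation. Luminescence end-point read 10 min after Bright-Glo addition at room temperature.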
# An asterisk follows results filed as active; ? = inconclusive; / = not tested or not shown; [ ] = dose if it differs, or a comment. Many of the other results were omitted from the sample, so hits are more common in it than they were. Calls come from the whole dose curve; as a rule, active = well fitted curve in the direction sought with a large enough effect; inconclusive = small, poorly fitted or top-dose-only effect, or another doubt; inactive = no such curve, though single readings can be large; an effect the other way counts as inactive or inconclusive. Potency is the fitted concentration of half-maximal effect.
SMILES,ALOX12 inh,G9a block,VDR inhibitor,Sfp PPTase inh,GRP78 ERSR act
N#Cc1c(SCC(=O)Nc2nc3ccccc3s2)sc2c(O)cc(=O)[nH]c12,?,?,-12%,/,1%
Cn1c(CN2CCCC2)nc2cc(NS(=O)(=O)c3ccccc3)ccc21,21%,-15%[59 µM],4%,14%,-1%
O=C(O)CC1S/C(=N/N=C/c2ccc(-c3ccccc3[N+](=O)[O-])o2)NC1=O (configuration not stated),0%,-42%[2.33 µM],79µM*,22µM*,0%
CCC1=NN2C(=N)/C(=C\c3ccc(SCc4ccco4)o3)C(=O)N=C2S1,?,7.1µM*,-10%,45µM*,-2%
CC1CN(Cc2csc(-c3ccc(Cl)cc3)n2)CC(C)O1 (configuration not stated),-20%,40µM*,2%,-31%,5%
COc1cc(CN2CCN(Cc3ccccc3C)CC2)cc(OC)c1O,1µM*,/,/,/,/
COc1ccc(NC(=O)O/N=C2/CCCc3ccc(OC)cc32)cc1,-9%,18%,45µM*,7%,0%
CCOc1ccccc1NC(=O)c1cc2cc(OC)ccc2oc1=O,21%,/,/,/,/
COn1c(SC(C)C)nc2ccccc2c1=O,-20%,1%[12.7 µM],1%,-9%,0%
COC(=O)c1ccc(NC(=O)CSc2ccc(-c3ccccn3)nn2)cc1,5%,?,-3%,-5%,-2%
O=C(NCc1ccccc1)c1c(O)c2ccccc2[nH]c1=O,-19%,-9%,-8%,7%,2%
c1ccc(COc2ccc(CNCC3CCCO3)cc2)cc1 (configuration not stated),12%,/,/,/,/
O=C1NC2(CCN(Cc3cncs3)CC2)Oc2ccccc21,31%[176 µM],/,/,/,/
Cc1ccc(C(=O)CC(c2ccc(Cl)cc2)S(=O)(=O)c2ccc(C)cc2)cc1 (configuration not stated),0%,/,/,/,/
CCn1c(-c2csc3c2CCC(C)C3)n[nH]c1=S (configuration not stated),?,6.3µM*,-24%,-2%,-2%
CC1=CC(C)(C)N(C(=O)CNC2CCCCC2)c2cc(C)ccc21,-27%,18µM*,10%,79µM*,-7%
CCC(C)c1ccc(NC(=S)NCCn2cc(Cl)cn2)cc1 (configuration not stated),35µM*,/,-26%,-20%,1%
CCN1C(=O)N/C(=C/c2ccc(C)o2)C1=O,-11%,?,89µM*,-97%,-1%
Cn1c2ccccc2c2c(C(=O)N3CCN(c4cccc(Cl)c4)CC3)cn(C3CCCCC3)c(=O)c21,-9%,-35%[59 µM],13%,/,-2%
CC(=O)N(\C=C/C=C/C=C1\Sc2ccccc2C1=O)c1ccccc1,16µM*,10µM*,?,-33%,9%
CCC(NC(=O)CCc1ccccc1)c1ccccc1 (configuration not stated),-10%,1%,89µM*,11%,0%
COC(=O)c1ccc(N=c2sc(C(=O)OC)cc(=O)n2C)cc1,0%[57.4 µM],?,-12%,6%,0%
Oc1c(C(Nc2ccccn2)c2ccccc2F)ccc2cccnc12 (configuration not stated),1%,?,-11%,/,0%
Clc1ccc(/C=N\Nc2ccccc2)cc1,?,-5%[12.7 µM],-20%,11%,2%
Oc1ccc(-c2n[nH]c(=S)n2-c2ccc3c(c2)OCCO3)c(O)c1,?,1.8µM*,-1%,?,-3%
SMILES,ALOX12 inh,G9a block,VDR inhibitor,Sfp PPTase inh,GRP78 ERSR act
Cc1ccc(C)c(NC(=S)/C(=C(\[O-])c2ccc(OC(F)F)cc2)[n+]2ccccc2)c1,-10%,40µM*,-27%,?,1%
CCCCN1C(=O)C(O)=C(C(C)=O)C1c1ccc(OC)cc1OC (configuration not stated),8.9µM*,?,-4%,-16%,1%
COc1cc(/C=C(\C#N)c2nc3ccccc3[nH]2)ccc1OCc1ccc(C)cc1,8%,/,/,/,/
O=C(CSc1nnc2c(n1)[nH]c1ccccc12)NCc1ccco1,-15%,10µM*,-4%,40µM*,-3%
CCNC(=S)N/N=C/c1ccc(-c2ccccc2)o1,?,-7%[59 µM],-9%,0%,3%
CN(CC(=O)Nc1cccc(F)c1)C(=O)c1cc(-c2ccco2)nc2ccccc12,40µM*,15%[0.501 µM],?,/,-5%
